Source: PubChem BioAssay AID493175 (National Center for Advancing Translational Sciences (NCATS), 2011)
Inconclusive results are not listed. Values without a mark were called inactive. The call rests on the fitted dose curve; in most records, active means well fitted curve in the direction sought with a large enough effect; inconclusive means small, poorly fitted or top-dose-only effect, or another doubt; inactive means no such curve, though single readings can be large or run the other way.

molecular target: Luciferin 4-monooxygenase (Photinus pyralis) (UniProt P08659); assay: miR-21 counterscreen using purified firefly luciferase; settings: purified P. pyralis luciferase, luminescence; series mostly up to 57.5 µM; activity change, negative = inhibition: at the top concentration
From the text: MLPCN Grant: 1 R21 NS059478-01 Assay Provider: Qihong Huang, The Wistar Institute NCGC Assay Overview: MicroRNAs (miRNAs) are endogenously encoded small (~20-25 nucleotides), nonprotein-coding RNAs that are involved in post-transcriptional repression of target messenger RNAs (mRNAs) (Le and Hannon, 2004). Estimated to be involved in the regulation of 30% of all protein-coding mRNAs (Filipowicz et al., 2008), miRNAs play a significant role in many biological processes including cellular differentiation and tissue development (Ghildiyal and Zamore, 2009). […] Compounds active in the miR-21 FLuc assay were clustered using Leadscope and active chemical series were prioritized based on chemical properties, potential for medicinal chemistry optimization, and SAR. Within each chemical series, representative compounds were re-acquired to test for activity in a secondary assay based on the quality of their CRC, efficacy, and potency. This secondary assay to determine if compounds active in the miR-21 FLuc assay were just luciferase inhibitors. Compounds found active in both the miR-21 FLuc and purified FLuc assays are considered as false positives. Keywords: NIH Roadmap, MLPCN, MLSMR, qHTS, miR-21, firefly luciferase, FLuc, miRNA.
NCGC Assay Protocol Summary: Reagents: 50mM Tris acetate, pH 7.5; 10mM Mg acetate; 10uM D-luciferin (Sigma #L9504); 10uM ATP; 0.01% Tween-20; 0.05% BSA; 10nM P. pyralis luciferase (Sigma #L9506) Control compounds used were two known firefly luciferase inhibitors (compounds (2) and (5) in Auld et al., 2010), and DMSO. Assay Summary: Three microliters containing firefly luciferase substrates in buffer (final concentrations: 50mM Tris acetate, pH 7.5, 10mM Mg acetate, 0.01% Tween-20, 0.05% BSA, 10uM D-luciferin, and 10uM ATP) are dispensed into each well of a Greiner white, solid-bottom 1536-well format plate using a flying reagent dispenser (FRD). These assay plates were then treated with 23nL of compound or DMSO using a Kalypsys pin tool, which allows for delivery of a 6-point interplate titration of each compound to the assay plate (quantitative HTS), with a final compound concentrations ranging from approximately 60 µM to 7pM. One microliter of firefly luciferase in […] Tris-acetate buffer was then delivered by FRD to each well for a final enzyme concentration of 10nM. Luciferase activity was then measured using a ViewLux CCD imager (PerkinElmer), with an average exposure time of 2-30 seconds (2X binning, medium/high gain).

Sequence of Luciferin 4-monooxygenase (Photinus pyralis) (P08659 whole entry, looked up): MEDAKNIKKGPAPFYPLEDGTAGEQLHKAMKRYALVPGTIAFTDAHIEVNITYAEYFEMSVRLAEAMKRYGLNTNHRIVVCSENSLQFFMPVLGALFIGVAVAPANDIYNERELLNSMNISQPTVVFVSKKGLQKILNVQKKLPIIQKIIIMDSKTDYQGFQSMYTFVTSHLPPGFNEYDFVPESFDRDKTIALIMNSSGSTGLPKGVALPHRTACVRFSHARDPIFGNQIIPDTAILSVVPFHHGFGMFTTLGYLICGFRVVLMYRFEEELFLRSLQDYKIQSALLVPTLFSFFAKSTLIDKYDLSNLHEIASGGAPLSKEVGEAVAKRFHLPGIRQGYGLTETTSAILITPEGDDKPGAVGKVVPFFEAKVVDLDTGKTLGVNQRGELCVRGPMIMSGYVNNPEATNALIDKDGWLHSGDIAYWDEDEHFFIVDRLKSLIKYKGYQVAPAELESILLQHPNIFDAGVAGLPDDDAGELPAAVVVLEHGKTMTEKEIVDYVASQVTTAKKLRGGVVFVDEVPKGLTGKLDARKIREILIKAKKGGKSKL

Going from `Cc1ccc(CNc2nc(-c3ccco3)nn2S(C)(=O)=O)cc1` to `COc1ccccc1C(=O)n1nc(-c2ccco2)nc1NCc1ccc(Cl)cc1`, the “activity change, negative = inhibition” value falls from 1.57% to 0.108%.

Compared with `Cc1c(-c2nnc(SCC(=O)Nc3ccccc3F)o2)nnn1-c1ccc(F)cc1`, `O=C(CSc1nnc(-c2ccc(O)cc2)o1)Nc1ccccc1Br` is higher in “activity change, negative = inhibition” value: -20% for the first, 4.86% for the second.

Compared with `CCC(C)S(=O)(=O)c1oc(-c2cccs2)nc1S(=O)(=O)c1ccccc1` (stereo not given), `COc1cccc(NC(=O)CSc2nnc(-c3cccs3)o2)c1` is higher in “activity change, negative = inhibition” value: -12.1% for the first, -3.97% for the second.

Going from `Cc1ccc(-c2csc(NC(=O)CSc3nc4ccccc4o3)n2)cc1` to `Cc1ccc(SCC(=O)Nc2ccc3oc(-c4ccc(F)cc4)nc3c2)cc1`, the “activity change, negative = inhibition” value falls from 0.587% to -1.61%.

Compared with `Nc1c(-c2nc(-c3ccncc3)no2)nnn1CC(=O)Nc1ccccc1`, `Cc1cccc(-n2nnc(-c3nc(-c4cccs4)no3)c2N)c1` is lower in “activity change, negative = inhibition” value: -2.75% for the first, -6.42% for the second.

Going from `COc1ccccc1NC(=O)C/C(C)=N/NC(=O)c1ccccn1` to `COc1ccccc1NC(=O)CSc1nnc(-c2ccccn2)o1`, the “activity change, negative = inhibition” value rises from -2.29% to 3.59%.

First: Fc1cccc(Cl)c1CSc1nnc2ccccn12
Second: Fc1ccccc1CSc1nnc(-c2cnccn2)n1Cc1ccco1
The “activity change, negative = inhibition” value of the first is lower: -17.8% for the first, -4.71% for the second.

Going from `COc1ccc(NCc2cccn2-c2nnc(N3CCC(C)CC3)s2)c(OC)c1` to `CCC(Oc1ccccc1F)C(=O)N1CCC(c2nc3ccccc3s2)CC1` (stereo not given), the “activity change, negative = inhibition” value rises from -18.9% to 3.23%.

First: O=C(CSc1nnc(-c2cccnc2)o1)Nc1cccc(Cl)c1
Second: CC(C)(C)c1ccc(NC(=O)CSc2nnc(-c3n[nH]c4ccccc34)o2)cc1
The “activity change, negative = inhibition” value of the first is higher: 2.64% for the first, -19.9% for the second.

First: Cn1c(=O)[nH]c2cc(-c3noc(-c4ccc(F)cc4)n3)ccc21
Second: Cc1c(-c2nc(-c3ccc(C(F)(F)F)cc3)no2)n(C)oc1=O
The “activity change, negative = inhibition” value of the first is lower: -17.8% for the first, 6.33% for the second.

Going from `O=S(=O)(c1ccc(F)cc1)n1ccc(-c2cnc(-c3ccccc3)s2)n1` to `CCC(=O)n1nc(-c2cccnc2)nc1NCc1ccc(F)cc1`, the “activity change, negative = inhibition” value rises from -19.1% to -1.65%.

Going from `Cc1ccc(C(=O)Nc2ccc3c(c2)N(C)C(=O)c2ccccc2S3)cc1` to `Cc1ccc(-c2nsc(SCC(=O)Nc3ccc4c(c3)OCO4)n2)cc1`, the “activity change, negative = inhibition” value falls from -1.26% to -19.4%.

Going from `COc1cc(-c2nc3cnccn3c2Nc2ccc(C(C)C)cc2)ccc1O` to `Cc1ccc(-c2nc3cnccn3c2Nc2ccccc2)o1`, the “activity change, negative = inhibition” value falls from -1.34% to -19.4%.

Compared with `CN(C(=O)CSc1nnc(-c2ccccc2F)o1)C1CCCCC1`, `Cc1cc(C)cc(NC(=O)CSc2nnc(CNC(=O)c3ccco3)o2)c1` is higher in “activity change, negative = inhibition” value: -17.4% for the first, 3.89% for the second.

Going from `C/C(=N\NC(=O)c1cccs1)c1ccncc1` to `COc1ccc(-c2csc(NC(=O)COC(=O)c3ccc(Br)o3)n2)cc1`, the “activity change, negative = inhibition” value rises from -17.6% to 0.739%.

Compared with `CCCCOc1ccccc1CC1C(=O)Nc2ccc(Br)cc21` (stereo not given), `CCCCN1C(C(=O)c2ccccc2)=C(OC(C)=O)c2ccccc2S1(=O)=O` is lower in “activity change, negative = inhibition” value: -3.67% for the first, -17% for the second.

First: Cc1ccccc1Nc1nc(N)nc(CN(C)c2ccccc2)n1
Second: Cc1cc(SCC(=O)Nc2nsc(-c3ccc(C(C)(C)C)cc3)n2)nc2ccccc12
The “activity change, negative = inhibition” value of the first is lower: 0.346% for the first, 1.68% for the second.

First: C[C@]12CC[C@H]3C(=CCc4cc(O)ccc43)[C@@H]1CCC2=O
Second: COc1ccc(OCC(=O)Nc2ccc(-c3nc4cc(Cl)ccc4o3)cc2)cc1
The “activity change, negative = inhibition” value of the first is lower: -18.3% for the first, -3.29% for the second.

Going from `CCc1nonc1NC(=O)c1oc2ccc(C)cc2c1C` to `COc1ccc(OCC(=O)Nc2ccc(-c3nc4cc(C)c(C)cc4o3)cc2)cc1`, the “activity change, negative = inhibition” value rises from -2.28% to -0.217%.

First: c1ccc(C2=Nn3c(nnc3-c3cc(-c4ccccc4)n[nH]3)SC2)cc1
Second: COCc1cc(C)nc2sc(C(=O)OC(C)C)c(N)c12
The activity change, negative = inhibition of the first is lower: -18.1% [at 2.3 µM] for the first, -1.1% [at 2.3 µM] for the second.
